From the supplement of paper PMC11219838

Each compound was assayed on Caenorhabditis elegans L1 (N2) (assay: survival and reproduction score of C. elegans L1 (0: 0-10 living worms, 1: 11-20, 2: 21-50, 3: >50, 4: overgrown) (score 0-4); higher = more worms, less nematicidal, active = 1 or less; extreme values may be limits of the assay). Details: 60 µM; 6 days; temperature: 20 °C.
How it was run: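 Each 96-well well received about 20 synchronized N2 L1 worms of C. elegans, E. coli HB101 and liquid NGM, plus compound pinned to 60 µM final (0.6% v/v DMSO). Sealed plates were incubated with shaking at 200 rpm, 20 °C, for 6 days. Survival and reproduction were rated under a dissection microscope as an ordinal score of living worms per well, averaged across biological replicates. The scale spanned 0 (0–10 worms) to 4 (overgrown, starved), and there were two replicates.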

| SMILES | survival and reproduction score |
| --- | --- |
| CCOC(=O)c1sc(NC(=O)CSc2nnc(-c3ccc(Cl)cc3)o2)c(C(=O)OCC)c1C | 4 (inactive) |
| Cc1ccc(OCc2nc(-c3cccnc3)no2)c(Br)c1 | 4 (inactive) |
| CNC(=O)c1ccccc1-c1nc(-c2ccc(F)cc2)no1 | 4 (inactive) |
| Cc1ccc(C)c(OCc2nc(-c3cccnc3)no2)c1 | 4 (inactive) |
| Cc1ccc(-c2nc(-c3ccc(Br)cc3)no2)cc1 | 4 (inactive) |
| COc1ccc(-c2noc(-c3ccccc3Br)n2)cc1 | 4 (inactive) |
| Clc1ccccc1-c1noc(-c2ccccc2Cl)n1 | 2 (inactive) |
| COc1ccc(Cl)cc1NC(=O)CSc1nnc(-c2ccc(Br)cc2)o1 | 4 (inactive) |
| CCOc1ccccc1-c1nnc(SCC(=O)N2CCC(C)CC2)o1 | 4 (inactive) |
| COc1ccccc1-c1nnc(SCC(=O)Nc2nc(C)cs2)o1 | 4 (inactive) |
| O=C(CSc1nnc(-c2ccco2)o1)c1ccc(Br)cc1 | 4 (inactive) |
| O=C(CSc1nnc(-c2ccc(Cl)cc2)o1)NC1CC2CCC1C2 (centres undefined) | 4 (inactive) |
| Cc1ccc(SCc2nc(-c3cccnc3)no2)cc1 | 1.5 (inactive) |
| COc1ccc(-c2noc(-c3cc(C)ccc3C)n2)cc1 | 4 (inactive) |
| O=C(Nc1ccccc1-c1nc(-c2cccnc2)no1)c1ccccc1Cl | 4 (inactive) |
| CN(C)C(=O)c1ccccc1-c1nc(-c2ccccc2Cl)no1 | 4 (inactive) |
| Cc1ccc(-c2nnc(SCC(=O)NCCc3ccccc3)o2)cc1 | 4 (inactive) |
| O=C(CSc1nnc(-c2ccccc2)o1)Nc1ccccc1F | 4 (inactive) |
| COc1ccc(-c2nnc(SCc3ccccc3)o2)cc1 | 4 (inactive) |
| c1coc(-c2nnc(-c3ccco3)o2)c1 | 4 (inactive) |

| SMILES | survival and reproduction score |
| --- | --- |
| CC(C)Oc1ccc(-c2nc(-c3ccccc3)no2)cc1 | 0 (active) |
| Fc1cccc(Cl)c1CSc1nnc(-c2ccccc2)o1 | 4 (inactive) |
| CCSc1nnc(-c2ccc(Cl)cc2Cl)o1 | 0 (active) |
| CCOc1ccccc1-c1nc(-c2ccc(NC(=O)c3ccncc3)cc2)no1 | 4 (inactive) |
| N#Cc1ccc(OCc2nc(-c3cccs3)no2)cc1 | 4 (inactive) |
| COc1ccc(-c2noc(COc3ccc(F)cc3)n2)cc1 | 4 (inactive) |
| Cc1ccccc1OCc1nc(-c2ccc(Br)cc2)no1 | 4 (inactive) |
| COc1ccccc1-c1nnc(SCc2ccccc2C)o1 | 4 (inactive) |
| COc1ccccc1CC(=O)Nc1ccc(-c2noc(-c3ccccc3C)n2)cc1 | 4 (inactive) |
| CC(=O)Nc1ccc(-c2nc(-c3ccccc3)no2)cc1 | 4 (inactive) |
| Cc1cccc(-c2nc(-c3ccc4c(c3)OCO4)no2)c1 | 4 (inactive) |
| COc1ccccc1NC(=O)CSc1nnc(-c2ccc(Cl)cc2)o1 | 4 (inactive) |
| Cn1c(SCc2nc(-c3ccc(Br)cc3)no2)nnc1-c1ccco1 | 4 (inactive) |
| Brc1ccc(-c2nc(-c3cccnc3)no2)cc1 | 0 (active) |
| CCCC(=O)Nc1ccccc1-c1nc(-c2ccccn2)no1 | 4 (inactive) |
| Cc1ccc(-c2nc(C3CCCCC3)no2)cc1 | 0 (active) |
| O=C(Nc1cccc(-c2noc(-c3cccnc3)n2)c1)c1cccs1 | 4 (inactive) |
| COc1ccc(-c2noc(COc3ccc(Br)c(C)c3)n2)cc1 | 4 (inactive) |
| Brc1cccc(-c2noc(-c3ccc4c(c3)OCO4)n2)c1 | 4 (inactive) |
